Laboratory results as given in ChEMBL document CHEMBL3988442, “University of Dundee, Small-Polar-MMV Screening Library” (2021).
About 13,000 (27%) of roughly 48,000 compounds showed an effect of 50% or more. The list shows a part of the results.

Test system: Wolbachia pipientis
Assay: Anti-Wolbachia Cell-Based Screen
Type: functional
Design: scale not given: in the data most compounds retested in dose-response had high values
Conditions: 5 µM

Row | Compound | Percent Effect [%]
1 | Cc1cccc(CN2C[C@@H]3OCCN(c4cnccn4)[C@@H]3C2)n1.O=C(O)C(F)(F)F | -8.161
2 | CC[C@H]1CN2CC[C@H]1C[C@@H]2CNC(=O)c1ccco1 | -12.57
3 | CCN1CCC2(CCC1=O)CN(c1nccc(N)n1)CCN2C (configuration not stated) | -7.397
4 | COCCn1cncc1CN1CCC(C(C)=O)(c2ccccc2)CC1 | -9.89
5 | COc1ccc(CCN)cc1-c1ccc(O)cc1 | -1.441
6 | Cl.O=C(NCC1CCCCC1)N1C[C@@H]2C[C@H]1CN2 | -10.23
7 | O=C(C1CCOCC1)N1C[C@H]2CC[C@@H]1CN(Cc1ccncc1)C2 | 9.375
8 | Cn1cc(N2C(=O)CC[C@@H]3[C@H]2CCN3Cc2ccncc2)cn1.O=C(O)C(F)(F)F.O=C(O)C(F)(F)F | -8.311
9 | FC1(F)CCNCC12CCN(c1ccccn1)C2 (configuration not stated) | -2.564
10 | Cc1nccc([C@@H]2C[C@@H]3CCN(Cc4cccs4)C[C@H]3O2)n1 | 0.9996
11 | CNC(=O)CN1CCO[C@H]2CN(C(=O)c3ccncc3F)C[C@H]21.O=C(O)C(F)(F)F | -18.06
12 | Cc1noc(C)c1CN1C[C@H]2CNC[C@H]2C1 | 94.55
13 | Cl.Cl.O=C1NC2(CCNCC2)CC1c1ccncc1 (configuration not stated) | -8.002
14 | Cc1cccc(CC(=O)N2CCCC(N(C)CCCN(C)C)C2)c1 (configuration not stated) | 81.85
15 | O=C(c1cn(Cc2ccccc2)c2ncccc12)N1CCOCC1 | 115.6
16 | Cc1ncc(CC(=O)N2C[C@@H]3CC[C@H](C2)N(CC2CCC2)C3)c(=O)[nH]1 | 1.908
17 | CN(C)c1nccc(N(C)C2CCN(CC3CCOC3)CC2)n1 (configuration not stated) | -1.947
18 | O=C(NCc1ccccn1)[C@@]12CCO[C@@H]1CCN(C1CCCC1)C2.O=C(O)C(F)(F)F.O=C(O)C(F)(F)F | 86.28
19 | Cc1cc(CN2C[C@@H]3CCCO[C@@H]3[C@H](Nc3ccccn3)C2)no1.O=C(O)C(F)(F)F.O=C(O)C(F)(F)F | 7.146
20 | Fc1cnc(N2C[C@H]3CN(Cc4cccc(F)c4)C[C@H]3C2)nc1.O=C(O)C(F)(F)F.O=C(O)C(F)(F)F | 5.307
21 | O=C1NC[C@H]2CN(Cc3ccnc4ccccc34)CCN12 | 12.9
22 | COCCn1cncc1Cn1ncc2ccccc2c1=O | 103.5

Row | Compound | Percent Effect [%]
23 | O=C(C1CCCCC1)N1CCO[C@@H]2CNC[C@@H]21 | -9.765
24 | CCC(CC)NCC(C)Oc1cccnc1 (configuration not stated) | 18.13
25 | CCC(C(=O)N1CCCSCC1)N1CCCC1=O (configuration not stated) | 0.6755
26 | O=C1CSC(c2ccc(O)c(Cl)c2)c2c(n(C3CCOCC3)[nH]c2=O)N1 (configuration not stated) | 12.23
27 | CN(CCc1ccc(F)cc1)Cc1nc2c(cnn2C)c(=O)[nH]1 | 17.64
28 | Cc1cnc(N2C[C@H]3CCN(CC4CC4)C[C@H]3C2)nc1.O=C(O)C(F)(F)F | 15.24
29 | O=S(=O)(NC[C@H]1C[C@@H]2CCN1C[C@@H]2CN1CCCCC1)c1ccccc1 | -3.393
30 | c1ccc(CCN2C[C@@H]3OCCN(c4ncccn4)[C@@H]3C2)cc1 | 21.57
31 | Cc1ccccc1CC(=O)N1C[C@@H](O)[C@H](N2CCOCC2)C1 | 153.4
32 | Clc1cc(CN2CCCN3CCCC3C2)c2ncccc2c1 (configuration not stated) | -2.153
33 | Cc1cc(CN2CC[C@H]3OCC[C@@]3(C(=O)NC(C)C)C2)no1.O=C(O)C(F)(F)F | 2.849
34 | COCCN1CCN(c2ccc(C)nn2)Cc2ccc(C)nc21.O=C(O)C(F)(F)F.O=C(O)C(F)(F)F | 113.9
35 | Cc1ccc2c(c1)C1(CCNCC1)CC2NC1CC1.Cl.Cl (configuration not stated) | 133.8
36 | CCN1CC(=O)NCC12CCN(C(=O)c1ccno1)C2.O=C(O)C(F)(F)F (configuration not stated) | -6.47
37 | Cl.Cl.c1cnc(NCc2cncc3c2CCN(CC2CC2)C3)nc1 | 93.82
38 | CNCCc1nc2cc(F)ccc2[nH]1.Cl.Cl | -2.58
39 | Cc1[nH]c2c(C)cccc2c1CC(=O)N(C)CCN(C)C.O=C(O)CC(O)(CC(=O)O)C(=O)O | 103
40 | C[C@@H]1CN2C[C@H](O)CC2CN1Cc1ccncc1 (some centres not stated) | 148.8
41 | COc1c(CNCCc2c[nH]c3cc(F)ccc23)c(C)nn1C | 86.39
42 | Cc1cccc(CN2C[C@@H]3CN(Cc4ccoc4)CCO[C@@H]3C2)n1.O=C(O)C(F)(F)F.O=C(O)C(F)(F)F.O=C(O)C(F)(F)F | -28.06
43 | c1cc(NC2CC3(CCN(Cc4cscn4)C3)C2)ncn1 (configuration not stated) | 101.6
44 | CS(=O)(=O)c1ccc(CC(=O)N2CCN3CCNC(=O)C3C2)cc1 (configuration not stated) | -12.31

Row | Compound | Percent Effect [%]
45 | CC[C@H]1CN2CC[C@H]1C[C@@H]2CNCc1cccc(C#N)c1 | 6.24
46 | Cc1ccc([C@]2(O)CC[C@H]3CN(Cc4ccccc4F)C[C@H]32)nc1.O=C(O)CC(O)(CC(=O)O)C(=O)O | 152.5
47 | COc1ccc(CC(C)Nc2cccc(F)c2)cc1 (configuration not stated) | 103.5
48 | CNC(=O)[C@H]1C[C@@H]2CN(Cc3cccnc3OC)C[C@@H]2N1C(C)C.O=C(O)C(F)(F)F.O=C(O)C(F)(F)F.O=C(O)C(F)(F)F | 5.567
49 | Cc1cc(CN2CC[C@@H]3O[C@@H](c4nnc(C)o4)C[C@H]3C2)no1 | 110.6
50 | Cc1nc(CN2CC[C@H]3C[C@H](c4ccncn4)O[C@@H]3C2)cs1 | 0.4652
51 | CC[C@@H]1N(Cc2ccccn2)CCC[C@]12CCC(=O)N2CCOC | 95.06
52 | CN(C)[C@@H]1CN(Cc2cnn(C)c2)[C@@H]2COC[C@H]12.O=C(O)C(F)(F)F.O=C(O)C(F)(F)F.O=C(O)C(F)(F)F | -10.13
53 | CCCN1C[C@H]2CC[C@@H]1CN(C(=O)Cc1c(C)nc(CC)[nH]c1=O)C2 | 6.983
54 | O=S(=O)(c1ccccc1)N1C[C@@H]2CCN[C@@H]2C1 | -39.01
55 | O=C(c1cc(F)cc(F)c1)N1C[C@H]2CNC[C@H]2C1 | -1.943
56 | CCC(CC)C(=O)N1CCOC2(CNC2)C1 | -30.77
57 | CCOC[C@@H]1CC[C@H]2[C@H](CCN2Cc2c(C)noc2C)O1.O=C(O)C(F)(F)F | 3.079
58 | O=C(C1CC1)N1CCc2c(ncnc2N2CCN3CCCC3C2)C1 (configuration not stated) | 16.5
59 | O=C(c1ccc(C2CCCN2)s1)N1CCN2CCC1CC2 (configuration not stated) | 11.12
60 | COCC1CN(c2ccc(C#N)c(Cl)c2)CCO1 (configuration not stated) | -25.31
61 | CN1C(=O)C2(CCNCC2)c2cc(F)ccc21.Cl | -10.96
62 | Cc1ccc(CN2CC[C@H]3[C@H]2CC(=O)N3c2cccnc2)o1.O=C(O)C(F)(F)F.O=C(O)C(F)(F)F | 1.465
63 | Cc1ccc2nc(C)cc(C(=O)N[C@H]3COC[C@@H]3N3CCOCC3)c2c1 | -2.538
64 | Cc1ccc(NC(=O)CNC(C)Cc2ccsc2)cc1F (configuration not stated) | 8.644
65 | COc1cc(CNC(C)Cn2cccn2)cc(OC)c1 (configuration not stated) | 102.9
66 | Cc1noc(C)c1CN1C[C@@H]2C[C@H](C(=O)NCC3CC3)N(C)[C@@H]2C1.O=C(O)C(F)(F)F.O=C(O)C(F)(F)F | 97.39

Row | Compound | Percent Effect [%]
67 | Cc1nc(C)c(CC(=O)N2C[C@@H]3CC[C@H](C2)N(CC2CC2)C3)s1 | 5.812
68 | Cn1ccnc1CN1CCN2C[C@H](Oc3cncnc3)C[C@H]2C1.O=C(O)C(F)(F)F.O=C(O)C(F)(F)F | -0.7067
69 | Cc1csc([C@H]2C[C@@H]3CCN(Cc4cc(C)on4)C[C@H]3O2)n1 | 115.5
70 | CCc1cc(CN(C)C(=O)CN2CC(Cc3ccccc3)CC2=O)on1 (configuration not stated) | 4.825
71 | NC(=O)CN1CCCN(C(=O)Cc2ccc3c(c2)OCO3)CC1 | -4.573
72 | CCc1ccc(CN2C[C@H](OC)[C@H]3COC[C@H]32)o1.O=C(O)C(F)(F)F | 106.4
73 | COCC1CC2(CCN(CC3CC3)CC2)CN1Cc1ccccn1.O=C(O)C(F)(F)F.O=C(O)C(F)(F)F (configuration not stated) | 83.44
74 | O=C(O)C(F)(F)F.O=C(O)C(F)(F)F.O=S(=O)(C1CC1)N1CCC2(CCCN(Cc3ccccn3)C2)C1 (configuration not stated) | 113.2
75 | Cc1ncsc1CN1C[C@H](OCc2ccncc2)[C@H]2OCCC[C@H]21.O=C(O)C(F)(F)F.O=C(O)C(F)(F)F | -13.88
76 | Fc1cccc(CN2C[C@@H]3CN(c4ncccn4)C[C@@H]3C2)c1.O=C(O)C(F)(F)F.O=C(O)C(F)(F)F | 102.6
77 | O=C(O)C(F)(F)F.O=S1(=O)NCC2(CCNCC2)COc2ccccc21 | -6.327
78 | CC[C@@H]1N(Cc2ccncc2)CCC[C@]12CCC(=O)N2CCOC.O=C(O)C(F)(F)F.O=C(O)C(F)(F)F | 102.9
79 | O=C(O)C(F)(F)F.O=C(O)C(F)(F)F.c1cnc2c(c1)CN(C1CCOC1)CCN2CC1CC1 (configuration not stated) | -0.9537
80 | CCN(CC)C(=O)C1CCC2(CCNCC2)CO1.Cl (configuration not stated) | 2.217
81 | CN1CCO[C@H]2CN(C(=O)c3ccncc3F)C[C@H]21.O=C(O)C(F)(F)F | -9.265
82 | CN(Cc1cncnc1)[C@H]1CN(CC2CC2)[C@@H]2CCCO[C@@H]21.O=C(O)C(F)(F)F.O=C(O)C(F)(F)F | -10.71
83 | Cn1cc(CN2CC[C@]3(C[C@H](Oc4ccccn4)CO3)C2)cn1.O=C(O)C(F)(F)F.O=C(O)C(F)(F)F | 102.3
84 | COCCN1CCO[C@H]2CCN(C(=O)c3ccnnc3)CC[C@@H]21.O=C(O)C(F)(F)F | -6.928
85 | O=C(O)C(F)(F)F.O=C1[C@H]2CN(Cc3cccs3)C[C@H]2CN1c1cncnc1 | 0.1136
86 | O=C(c1ccno1)N1CC[C@@H]2CN(C3CCOCC3)CCO[C@@H]2C1 | 85.56
87 | c1cnc(N2CC[C@@H]3[C@@H]2CCN3Cc2cccs2)nc1 | -7.885
